Test results published in ChEMBL document CHEMBL2218924, “A broad activity screen in support of a chemogenomic map for kinase signalling research and drug discovery” (Biochem J, 2013).

Experiments:
[1] = biological target: T1, Tyrosine-protein kinase ITK/TSK (Homo sapiens) (UniProt Q08881); details: at 10 µM
T1 sequence (whole entry): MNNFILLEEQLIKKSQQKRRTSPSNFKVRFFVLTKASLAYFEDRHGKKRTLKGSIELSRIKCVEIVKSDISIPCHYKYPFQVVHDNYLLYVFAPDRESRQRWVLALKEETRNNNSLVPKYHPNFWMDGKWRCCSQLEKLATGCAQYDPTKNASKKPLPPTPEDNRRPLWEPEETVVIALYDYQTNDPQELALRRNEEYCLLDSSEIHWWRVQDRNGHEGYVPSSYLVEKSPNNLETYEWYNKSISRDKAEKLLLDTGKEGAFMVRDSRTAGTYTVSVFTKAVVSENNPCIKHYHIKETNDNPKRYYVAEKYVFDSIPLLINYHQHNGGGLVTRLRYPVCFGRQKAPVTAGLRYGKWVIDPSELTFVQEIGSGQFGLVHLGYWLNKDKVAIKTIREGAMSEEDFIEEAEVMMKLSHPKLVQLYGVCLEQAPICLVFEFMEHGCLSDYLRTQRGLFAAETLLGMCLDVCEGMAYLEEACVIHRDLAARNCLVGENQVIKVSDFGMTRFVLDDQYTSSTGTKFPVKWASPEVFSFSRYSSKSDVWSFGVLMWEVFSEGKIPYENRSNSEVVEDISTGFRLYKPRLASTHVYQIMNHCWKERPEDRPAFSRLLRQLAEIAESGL

[2] = biological target: Tyrosine-protein kinase JAK2 (Homo sapiens) (UniProt O60674); details: at 1 µM
Chain of Tyrosine-protein kinase JAK2 (Homo sapiens) (O60674 whole entry): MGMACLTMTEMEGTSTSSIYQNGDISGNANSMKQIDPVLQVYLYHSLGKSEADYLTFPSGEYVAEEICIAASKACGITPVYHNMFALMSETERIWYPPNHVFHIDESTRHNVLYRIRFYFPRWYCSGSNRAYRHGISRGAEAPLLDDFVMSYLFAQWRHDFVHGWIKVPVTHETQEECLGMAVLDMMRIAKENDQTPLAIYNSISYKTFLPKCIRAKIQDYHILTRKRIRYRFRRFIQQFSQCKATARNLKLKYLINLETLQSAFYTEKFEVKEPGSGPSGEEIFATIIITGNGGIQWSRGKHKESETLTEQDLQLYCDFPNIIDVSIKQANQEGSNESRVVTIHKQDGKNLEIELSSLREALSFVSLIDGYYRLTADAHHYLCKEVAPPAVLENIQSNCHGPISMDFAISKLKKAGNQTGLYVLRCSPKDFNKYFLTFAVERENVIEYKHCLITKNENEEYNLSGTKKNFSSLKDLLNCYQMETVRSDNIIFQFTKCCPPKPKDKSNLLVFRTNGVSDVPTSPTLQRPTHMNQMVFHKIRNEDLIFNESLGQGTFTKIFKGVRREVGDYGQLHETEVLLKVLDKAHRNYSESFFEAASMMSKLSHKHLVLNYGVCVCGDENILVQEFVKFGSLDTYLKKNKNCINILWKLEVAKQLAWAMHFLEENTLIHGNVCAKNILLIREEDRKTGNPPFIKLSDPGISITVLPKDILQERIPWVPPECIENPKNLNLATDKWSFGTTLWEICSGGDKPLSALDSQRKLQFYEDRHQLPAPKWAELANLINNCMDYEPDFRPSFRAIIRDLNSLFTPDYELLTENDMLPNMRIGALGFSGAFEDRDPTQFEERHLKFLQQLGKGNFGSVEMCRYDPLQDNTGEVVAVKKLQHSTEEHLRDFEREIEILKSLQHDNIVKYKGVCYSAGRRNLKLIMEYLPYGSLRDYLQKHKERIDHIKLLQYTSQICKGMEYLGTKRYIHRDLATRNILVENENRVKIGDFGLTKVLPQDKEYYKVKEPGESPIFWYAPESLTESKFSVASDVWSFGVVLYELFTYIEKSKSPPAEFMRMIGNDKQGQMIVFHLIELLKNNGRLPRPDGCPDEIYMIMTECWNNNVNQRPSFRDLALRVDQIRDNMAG

[3] = biological target: Tyrosine-protein kinase JAK2 (Homo sapiens) (UniProt O60674); details: at 10 µM
[4] = biological target: T2, Tyrosine-protein kinase JAK3 (Homo sapiens) (UniProt P52333); details: at 1 µM
T2 sequence (whole entry): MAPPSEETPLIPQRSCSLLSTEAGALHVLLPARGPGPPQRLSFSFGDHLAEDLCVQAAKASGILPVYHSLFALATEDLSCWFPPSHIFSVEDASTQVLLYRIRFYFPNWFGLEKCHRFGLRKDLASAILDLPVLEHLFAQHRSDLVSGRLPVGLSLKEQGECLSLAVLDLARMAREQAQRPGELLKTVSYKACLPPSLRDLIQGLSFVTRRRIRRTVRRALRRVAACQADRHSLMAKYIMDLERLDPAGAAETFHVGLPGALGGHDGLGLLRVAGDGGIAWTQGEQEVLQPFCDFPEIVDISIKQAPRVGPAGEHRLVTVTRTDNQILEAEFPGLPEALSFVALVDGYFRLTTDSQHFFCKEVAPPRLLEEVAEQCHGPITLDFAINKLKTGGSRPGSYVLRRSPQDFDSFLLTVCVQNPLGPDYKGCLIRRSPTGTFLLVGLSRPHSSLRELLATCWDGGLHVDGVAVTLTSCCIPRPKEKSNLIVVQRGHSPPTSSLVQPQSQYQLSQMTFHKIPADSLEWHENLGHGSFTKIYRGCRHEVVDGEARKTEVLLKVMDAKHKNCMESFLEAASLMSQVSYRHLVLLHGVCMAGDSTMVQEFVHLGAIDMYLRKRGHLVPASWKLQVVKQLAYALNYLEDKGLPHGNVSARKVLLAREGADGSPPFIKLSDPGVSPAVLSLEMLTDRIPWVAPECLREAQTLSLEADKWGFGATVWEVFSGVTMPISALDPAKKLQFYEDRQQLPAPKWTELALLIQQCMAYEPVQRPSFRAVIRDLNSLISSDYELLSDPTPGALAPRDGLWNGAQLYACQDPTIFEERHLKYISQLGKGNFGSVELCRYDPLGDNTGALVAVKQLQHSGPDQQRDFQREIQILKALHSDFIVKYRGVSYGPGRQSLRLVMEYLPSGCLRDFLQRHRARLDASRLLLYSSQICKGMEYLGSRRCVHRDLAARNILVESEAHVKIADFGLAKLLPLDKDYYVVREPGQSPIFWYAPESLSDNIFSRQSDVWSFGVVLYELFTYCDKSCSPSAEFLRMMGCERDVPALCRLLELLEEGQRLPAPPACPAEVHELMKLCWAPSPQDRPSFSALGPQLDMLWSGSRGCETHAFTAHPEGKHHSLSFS

[5] = biological target: T2, Tyrosine-protein kinase JAK3 (Homo sapiens); details: at 10 µM
[6] = biological target: Mitogen-activated protein kinase 8 (Homo sapiens) (UniProt P45983); details: at 1 µM
Chain of Mitogen-activated protein kinase 8 (Homo sapiens) (P45983 whole entry): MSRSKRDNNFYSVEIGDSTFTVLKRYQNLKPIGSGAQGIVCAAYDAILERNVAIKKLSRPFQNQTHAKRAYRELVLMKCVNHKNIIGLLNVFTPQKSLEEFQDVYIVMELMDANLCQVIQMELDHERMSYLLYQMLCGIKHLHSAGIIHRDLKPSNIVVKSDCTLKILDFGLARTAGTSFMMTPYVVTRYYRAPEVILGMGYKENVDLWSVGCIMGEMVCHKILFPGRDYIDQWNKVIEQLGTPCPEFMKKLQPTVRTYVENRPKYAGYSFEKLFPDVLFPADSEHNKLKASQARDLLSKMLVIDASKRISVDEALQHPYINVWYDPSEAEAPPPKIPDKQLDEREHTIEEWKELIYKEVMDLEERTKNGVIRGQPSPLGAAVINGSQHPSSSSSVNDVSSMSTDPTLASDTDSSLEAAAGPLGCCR

[7] = biological target: Mitogen-activated protein kinase 8 (Homo sapiens) (UniProt P45983); details: at 10 µM
[8] = biological target: Mitogen-activated protein kinase 9 (Homo sapiens) (UniProt P45984); details: at 1 µM
[9] = biological target: Mitogen-activated protein kinase 9 (Homo sapiens) (UniProt P45984); details: at 10 µM
[10] = biological target: Mitogen-activated protein kinase 10 (Homo sapiens) (UniProt P53779); details: at 1 µM
Chain of Mitogen-activated protein kinase 10 (Homo sapiens) (P53779 whole entry): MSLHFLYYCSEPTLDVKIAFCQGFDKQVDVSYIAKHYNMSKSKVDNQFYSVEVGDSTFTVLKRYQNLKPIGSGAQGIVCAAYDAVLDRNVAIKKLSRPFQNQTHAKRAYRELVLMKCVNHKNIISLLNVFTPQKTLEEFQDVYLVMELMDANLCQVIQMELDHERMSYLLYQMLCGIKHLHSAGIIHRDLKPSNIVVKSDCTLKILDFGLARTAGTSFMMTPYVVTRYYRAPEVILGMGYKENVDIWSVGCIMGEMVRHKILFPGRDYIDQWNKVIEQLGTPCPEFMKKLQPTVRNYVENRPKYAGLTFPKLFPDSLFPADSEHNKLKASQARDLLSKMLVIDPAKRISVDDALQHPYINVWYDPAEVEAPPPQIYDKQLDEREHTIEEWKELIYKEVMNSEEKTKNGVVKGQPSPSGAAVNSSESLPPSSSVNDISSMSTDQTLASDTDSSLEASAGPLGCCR

[11] = biological target: Mitogen-activated protein kinase 10 (Homo sapiens) (UniProt P53779); details: at 10 µM
[12] = biological target: Vascular endothelial growth factor receptor 2 (Homo sapiens) (UniProt P35968); details: at 1 µM
Chain of Vascular endothelial growth factor receptor 2 (Homo sapiens) (P35968 whole entry, the tested form may be a part): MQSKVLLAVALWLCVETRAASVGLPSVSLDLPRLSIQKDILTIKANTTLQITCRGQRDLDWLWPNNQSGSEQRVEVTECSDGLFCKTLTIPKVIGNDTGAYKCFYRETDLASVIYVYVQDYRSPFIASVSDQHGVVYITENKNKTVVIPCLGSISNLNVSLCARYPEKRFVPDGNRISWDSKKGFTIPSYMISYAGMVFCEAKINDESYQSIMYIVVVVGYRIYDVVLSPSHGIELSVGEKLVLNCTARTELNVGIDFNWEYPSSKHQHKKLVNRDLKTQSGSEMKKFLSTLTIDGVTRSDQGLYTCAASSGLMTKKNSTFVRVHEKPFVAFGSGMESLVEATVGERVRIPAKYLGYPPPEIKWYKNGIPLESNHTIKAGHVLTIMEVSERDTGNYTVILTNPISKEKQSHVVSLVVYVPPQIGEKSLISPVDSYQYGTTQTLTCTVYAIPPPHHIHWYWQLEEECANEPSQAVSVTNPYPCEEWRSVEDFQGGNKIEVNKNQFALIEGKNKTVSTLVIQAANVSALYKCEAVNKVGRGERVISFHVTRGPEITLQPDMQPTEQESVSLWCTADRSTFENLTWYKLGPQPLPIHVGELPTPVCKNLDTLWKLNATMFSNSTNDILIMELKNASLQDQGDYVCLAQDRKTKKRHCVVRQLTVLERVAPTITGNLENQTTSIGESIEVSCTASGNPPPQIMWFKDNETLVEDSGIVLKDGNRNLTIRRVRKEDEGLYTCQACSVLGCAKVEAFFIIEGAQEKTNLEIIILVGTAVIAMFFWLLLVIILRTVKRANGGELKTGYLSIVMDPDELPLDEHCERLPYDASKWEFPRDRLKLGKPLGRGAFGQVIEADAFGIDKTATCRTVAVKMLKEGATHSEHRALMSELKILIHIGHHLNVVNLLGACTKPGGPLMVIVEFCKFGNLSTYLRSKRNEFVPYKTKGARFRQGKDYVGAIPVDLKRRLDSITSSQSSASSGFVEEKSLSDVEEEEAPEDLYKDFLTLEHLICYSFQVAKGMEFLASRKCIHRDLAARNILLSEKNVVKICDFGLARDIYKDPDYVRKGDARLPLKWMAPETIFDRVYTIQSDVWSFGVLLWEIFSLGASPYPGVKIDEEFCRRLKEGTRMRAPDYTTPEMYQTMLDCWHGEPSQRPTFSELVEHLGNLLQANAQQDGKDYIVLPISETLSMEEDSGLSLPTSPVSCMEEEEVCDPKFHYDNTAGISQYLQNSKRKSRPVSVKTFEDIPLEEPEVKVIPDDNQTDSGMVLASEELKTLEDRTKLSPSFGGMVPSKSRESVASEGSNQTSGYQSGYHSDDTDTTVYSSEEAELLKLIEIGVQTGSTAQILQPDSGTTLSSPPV

[13] = biological target: Vascular endothelial growth factor receptor 2 (Homo sapiens) (UniProt P35968); details: at 10 µM
[14] = biological target: LIM domain kinase 1 (Homo sapiens) (UniProt P53667); details: at 1 µM
Chain of LIM domain kinase 1 (Homo sapiens) (P53667 whole entry, looked up, the tested form may be a part): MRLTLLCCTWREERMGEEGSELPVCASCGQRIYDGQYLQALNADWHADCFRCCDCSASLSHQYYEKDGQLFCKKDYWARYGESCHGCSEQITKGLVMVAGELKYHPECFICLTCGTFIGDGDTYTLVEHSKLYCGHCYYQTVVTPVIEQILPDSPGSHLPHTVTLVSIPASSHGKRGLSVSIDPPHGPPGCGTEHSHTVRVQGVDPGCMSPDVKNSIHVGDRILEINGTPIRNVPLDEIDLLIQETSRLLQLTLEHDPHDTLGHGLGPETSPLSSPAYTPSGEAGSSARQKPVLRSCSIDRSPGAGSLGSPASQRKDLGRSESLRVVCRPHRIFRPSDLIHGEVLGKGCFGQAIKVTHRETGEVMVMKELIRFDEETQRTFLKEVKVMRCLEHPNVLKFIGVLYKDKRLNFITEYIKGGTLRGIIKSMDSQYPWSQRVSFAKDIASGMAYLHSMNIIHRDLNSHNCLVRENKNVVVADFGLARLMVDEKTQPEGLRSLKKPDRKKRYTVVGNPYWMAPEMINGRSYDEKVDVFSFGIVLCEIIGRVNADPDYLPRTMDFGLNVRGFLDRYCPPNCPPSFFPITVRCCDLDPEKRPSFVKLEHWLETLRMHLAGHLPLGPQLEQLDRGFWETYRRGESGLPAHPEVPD

[15] = biological target: LIM domain kinase 1 (Homo sapiens) (UniProt P53667); details: at 10 µM
[16] = biological target: T3, Serine/threonine-protein kinase STK11 (Homo sapiens) (UniProt Q15831); details: at 1 µM
T3 sequence (whole entry): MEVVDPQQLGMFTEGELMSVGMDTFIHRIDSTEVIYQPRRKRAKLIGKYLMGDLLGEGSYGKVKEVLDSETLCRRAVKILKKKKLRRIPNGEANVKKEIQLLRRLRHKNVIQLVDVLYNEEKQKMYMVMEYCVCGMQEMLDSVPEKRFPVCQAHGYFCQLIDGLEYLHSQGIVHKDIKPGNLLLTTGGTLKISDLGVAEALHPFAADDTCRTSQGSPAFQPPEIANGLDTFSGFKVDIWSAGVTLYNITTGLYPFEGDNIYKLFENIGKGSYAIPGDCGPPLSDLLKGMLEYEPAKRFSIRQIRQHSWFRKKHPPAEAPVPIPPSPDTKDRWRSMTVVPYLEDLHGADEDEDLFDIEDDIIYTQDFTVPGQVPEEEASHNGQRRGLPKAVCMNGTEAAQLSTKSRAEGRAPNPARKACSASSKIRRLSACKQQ

[17] = biological target: T3, Serine/threonine-protein kinase STK11 (Homo sapiens); details: at 10 µM
[18] = biological target: Serine/threonine-protein kinase 10 (Homo sapiens) (UniProt O94804); details: at 1 µM
Chain of Serine/threonine-protein kinase 10 (Homo sapiens) (O94804 whole entry, looked up): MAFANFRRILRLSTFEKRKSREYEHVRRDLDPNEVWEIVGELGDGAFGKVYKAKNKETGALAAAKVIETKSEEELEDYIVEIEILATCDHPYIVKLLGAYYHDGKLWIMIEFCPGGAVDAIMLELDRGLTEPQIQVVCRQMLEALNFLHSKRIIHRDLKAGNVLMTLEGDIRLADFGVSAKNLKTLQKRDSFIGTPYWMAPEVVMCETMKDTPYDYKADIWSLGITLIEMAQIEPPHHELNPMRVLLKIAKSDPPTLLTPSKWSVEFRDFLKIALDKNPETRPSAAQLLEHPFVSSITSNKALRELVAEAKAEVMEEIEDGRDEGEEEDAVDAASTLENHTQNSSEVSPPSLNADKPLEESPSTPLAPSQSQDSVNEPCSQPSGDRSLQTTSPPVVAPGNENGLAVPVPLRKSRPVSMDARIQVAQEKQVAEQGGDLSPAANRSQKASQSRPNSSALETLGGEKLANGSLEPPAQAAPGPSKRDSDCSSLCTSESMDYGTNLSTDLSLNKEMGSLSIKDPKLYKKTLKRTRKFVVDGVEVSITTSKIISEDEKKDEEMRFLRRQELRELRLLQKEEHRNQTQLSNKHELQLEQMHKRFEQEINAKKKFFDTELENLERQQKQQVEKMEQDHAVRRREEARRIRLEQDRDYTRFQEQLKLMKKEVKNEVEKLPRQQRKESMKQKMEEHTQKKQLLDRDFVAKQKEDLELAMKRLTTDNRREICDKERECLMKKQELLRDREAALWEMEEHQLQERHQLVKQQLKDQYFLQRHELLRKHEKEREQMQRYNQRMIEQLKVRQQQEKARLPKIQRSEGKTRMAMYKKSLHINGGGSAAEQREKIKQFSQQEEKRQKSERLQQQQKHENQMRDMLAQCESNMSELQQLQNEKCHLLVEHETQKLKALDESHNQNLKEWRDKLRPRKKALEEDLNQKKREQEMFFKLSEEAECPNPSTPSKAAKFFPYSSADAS

[19] = biological target: Serine/threonine-protein kinase 10 (Homo sapiens) (UniProt O94804); details: at 10 µM
[20] = biological target: Tyrosine-protein kinase Lck (Homo sapiens) (UniProt P06239); details: at 1 µM

| Compound | residual activity [1] | residual activity [2] | residual activity [3] | residual activity [4] | residual activity [5] | residual activity [6] | residual activity [7] | residual activity [8] | residual activity [9] | residual activity [10] | residual activity [11] | residual activity [12] | residual activity [13] | residual activity [14] | residual activity [15] | residual activity [16] | residual activity [17] | residual activity [18] | residual activity [19] | residual activity [20] |
| --- | --- | --- | --- | --- | --- | --- | --- | --- | --- | --- | --- | --- | --- | --- | --- | --- | --- | --- | --- | --- |
| O=c1c2ccccc2[nH]c(=S)n1CCN1CCC(=C(c2ccc(F)cc2)c2ccc(F)cc2)CC1 | 96% | 122% | 102% | 97% | 101% | 104% | 83% | 107% | 101% | 98% | 54% | 103% | 90% | 119% | 93% | 123% | 128% | 107% | 97% | 144% |
| C[C@@H](N)[C@H]1CC[C@H](C(=O)Nc2ccncc2)CC1 | 104% | 95% | 100% | 107% | 122% | 98% | 110% | 111% | 105% | 83% | 86% | 113% | 108% |  | 89% | 97% | 96% |  | 59% |  |
| CC(=O)c1ccc(N2CCOCC2)cc1O | 97% | 102% | 96% | 102% | 105% | 104% | 80% | 101% | 103% | 88% | 85% | 106% | 91% | 104% | 83% | 97% |  | 102% | 90% |  |
